From PubChem BioAssay
A selection: hits, their analogues and other compounds. The true share with any hit is near 1.2%.
F-actin modifier = cytoskeleton assembly modification | HUVEC TNFa F-actin phalloidin imaging, high content | inhibition, % at 2 µM | actives 0.18% (n = 91,000);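 active = inhibition above the batch mean plus 3 SD and confirmed as a hit by visual image inspection, cut at about 30% in these data, passing the limit was not always enough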
VCAM1 TNFa inh = reduces TNF alpha induced VCAM1 expression in HUVEC. inhibition, % at 2 µM. HUVEC TNFa-induced VCAM-1 immunofluorescence, high-content imaging. actives 0.48% (n = 95,000);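 active = inhibition above the batch mean plus 3 SD, with images confirmed as a hit by eye, cut at about 37% in these data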;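 note: 0% = TNF-stimulated DMSO wells and 100% = unstimulated control wells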
E-sel TNF inh = blocks E-selectin expression induced by TNF alpha. HUVEC TNFa-induced E-selectin immunofluorescence, high content. actives 0.71% (n = 120,000). inhibition, % at 2 µM;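 active = inhibition above the batch mean plus 3 SD, and confirmed as a hit on visual image review, cut at about 43% in these data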;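 note: 0% = TNF-stimulated DMSO wells and 100% = unstimulated control wells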
TNFa cytotox = HUVEC cytotoxicity counter-screen, TNF alpha stimulated | HUVEC TNFalpha-stimulated, Hoechst cell count, imaging | cell count reduction, % at 2 µM | actives 0.17% (n = 93,000);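 active = cell count reduction exceeding the screen mean by over 5 SD, scaled to untreated wells per plate, cut at about 78% in these data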;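 note: cells counted after 24 h of TNF alpha exposure following the 1 h pretreatment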
* hit, by the source's call; ? = inconclusive; . = no result shown.

SMILES	F-actin modifier	VCAM1 TNFa inh	E-sel TNF inh	TNFa cytotox
CCc1ccccc1OCC(=O)OCC(=O)c1c(N)n(C)c(=O)n(C)c1=O	.	.	-9.9	.
COC(=O)c1sc(NC(=O)CCCn2nc([N+](=O)[O-])cc2C)c(C(=O)OC)c1C	.	.	-1.1	.
O=C(N/N=C/C1C(c2ccccc2)C1(Cl)Cl)c1cccc(Cl)c1 (stereo unspecified)	.	.	-5.5	.
Cn1c(N)c(C(=O)COC(=O)CN2C(=O)c3ccccc3C2=O)c(=O)n(C)c1=O	.	.	68.2*	.
O=C(c1ccc2c(c1)OCO2)N(Cc1ccco1)C1(C(=O)NC2CCCCC2)CCCCC1	-0.5	3.6	27.0	8.8
Cn1c(=O)n(Cc2ccccc2F)c2ccccc21	2.7	-6.3	-28.3	-29.5
O=C(NC(=S)NCC1CCCO1)C(c1ccccc1)c1ccccc1 (stereo unspecified)	.	.	1.6	.
Cc1ccc(Cl)cc1NC(=S)NCc1cccn1C	.	.	-6.3	.
COc1ccc(-c2nnc(SCC(=O)N3CCCc4ccccc43)o2)cc1OC	33.9*	-5.0	-14.5	7.3
CC1=Nc2ccccc2/C1=C/c1c(N)n2c(S(=O)(=O)C(C)C)nsc2nc1=O	.	.	-15.5	.
Cc1ccc(NCC(=O)N/N=C/c2c[nH]c3ccccc23)cc1	.	.	7.9	.
CC(=O)c1ccc(NC(=O)Oc2ccccc2)cc1	-11.1	14.7	.	8.5
C=CCN(C(=O)CCC(=O)O)C1CC(=O)N(c2ccc(OCCC)cc2)C1=O (stereo unspecified)	.	.	92.4*	.
COc1ccc(NC(=O)c2ccc(CNc3c(NC4CCCCC4)c(=O)c3=O)cc2)cc1OC	11.4	-4.6	72.5*	-14.9
CCN(C(=O)COC(=O)/C=C/c1cccc([N+](=O)[O-])c1)c1ccccc1	.	.	-41.3	.
O=C(c1ccc([N+](=O)[O-])cc1)N(Cc1ccc(Br)cc1)N1C(=O)CCCC1=O	.	29.5	97.6*	-20.3
CCC(Oc1ccccc1)C(=O)NCCOC (stereo unspecified)	.	.	-17.9	.
COc1cccc(S(=O)(=O)Nc2ccc(C(=O)N3CCN(C(=O)c4ccco4)CC3)cc2)c1	0.8	25.6	97.4*	-2.2
CSc1cccc(NC(=O)C2CCCN(S(=O)(=O)c3ccc(F)cc3)C2)c1 (stereo unspecified)	3.8	13.3	58.7*	12.1
COc1ccc(N2CCN(CCNC(=O)c3ccc4c(c3)[nH]c(=S)n3c5ccccc5nc43)CC2)cc1	.	.	-8.2	.
CC(=O)c1ccc(NC(=S)N2CC(C)CC(C)C2)cc1 (stereo unspecified)	.	.	76.6*	.
Cc1c(C(=O)OCC(C)C)[nH]c2c1C(=O)CC(c1ccco1)C2 (stereo unspecified)	21.0	67.3*	.	64.3
O=C(Nc1cc(Cl)ccc1Cl)c1ccc(-c2ccccc2)cc1	.	.	-18.2	.
CCOC(=O)c1ccc(NC(=O)Cn2ncc(Cl)c(Cl)c2=O)cc1	.	.	99.7*	.
CC(C)C(=O)Nc1ccc(C(=O)NNC(=O)NC2CCCCC2)cc1	1.7	36.1*	-52.5	27.7
SMILES	F-actin modifier	VCAM1 TNFa inh	E-sel TNF inh	TNFa cytotox
C/C(CC(=O)Nc1ccc(F)cc1)=N\NC(=O)COc1ccccc1	.	.	23.8	.
CC1(C)CC(=O)C2=C(C1)NCN(Cc1ccc3c(c1)OCO3)C2	0.8	6.8	49.1*	-8.6
CCCC1=Nc2cc(C(=O)NCCCOC(C)C)ccc2Sc2ccccc21	3.5	-6.2	47.0	-4.6
COc1cc(NC(=O)CN2C(=O)NC(C)(c3ccc4ccccc4c3)C2=O)c(C)cc1[N+](=O)[O-] (stereo unspecified)	.	.	-15.4	.
Fc1ccc(-n2cc(CNCCc3cccnc3)c(-c3ccccc3Cl)n2)cc1	.	.	-25.6	.
CCOC(=O)c1c(NC(=O)CSc2nc3cc(Cl)ccc3c(=O)n2Cc2ccco2)sc(C(=O)N(C)C)c1C	.	.	4.0	.
CCOc1ccccc1/C=N/Nc1ccccc1[N+](=O)[O-]	-7.3	58.8*	4.4	22.0
CCCC1=Nc2cc(C(=O)NCCCOCC)ccc2Sc2ccccc21	-46.2	94.1*	-9.2	74.5
CCOc1ccccc1C(=O)Nc1ccc(-c2nnc(-c3ccc(C)cc3)o2)cc1	2.3	-15.1	72.0*	6.4
COc1ccc(Nc2cc(C(=O)NCCCN3CCOCC3)c3ccccc3n2)cc1OC	34.7*	16.6	13.6	-23.5
Cc1cccc(C)c1OC(=O)CCN1C(=O)C2C3C=CC(C4CC34)C2C1=O (stereo unspecified)	.	.	-14.0	.
Cn1c(CCNC(=O)C2CCCCC2)nc2cc(NC(=O)c3cccs3)ccc21	.	.	63.1*	.
CC12C=CC3(O1)C(C(=O)N(c1cccnc1)C3C(=O)NC1CCCCC1)C2C(=O)Nc1ccccc1 (stereo unspecified)	6.4	7.9	7.7	-23.6
CSc1oc(-c2ccco2)nc1S(=O)(=O)c1ccccc1	13.6	13.1	.	81.6*
CCOC(=O)Nc1nc(-c2ccccc2)c(C(=O)c2ccccc2)s1	0.3	78.1*	-8.2	58.0
O=C1CCSc2cccc3cccc(c23)N1	-65.6	90.2*	.	83.5*
Cc1ccccc1-c1cc(-c2ccccc2O)on1	-30.2	47.3*	1.6	2.0
Cc1cc(C)nc(N/N=C/c2cc(C)n(CC(F)(F)F)c2C)n1	.	.	-19.8	.
COC(=O)Nc1nc(-c2ccccc2)c(C(=O)c2ccc(Cl)cc2)s1	4.5	4.6	30.3	-6.5
Cc1ccc(NC(=O)CCNCc2ccco2)cc1S(=O)(=O)N(C)C	.	.	13.7	.
C=CCNC(=O)c1c(Cl)cccc1Cl	46.7*	-31.5	-17.5	.
O=C1C(c2ccncc2)N(CCC2=CCCCC2)C(=O)CN1C1CCCCC1 (stereo unspecified)	-1.2	-1.5	-19.6	-14.1
Cc1ccc(S(=O)(=O)NC(=O)c2cc(C)n(-c3ccc(N(C)C)cc3)c2C)cc1	.	.	-38.1	.
CCOC(=O)C1C(=O)NC(N2CCCCC2)=NC1c1ccco1 (stereo unspecified)	-16.2	97.0*	1.5	12.5
O=C(O)c1ccccc1NS(=O)(=O)c1ccc2c3c(cccc13)C(=O)N2	.	.	-0.7	.
SMILES	F-actin modifier	VCAM1 TNFa inh	E-sel TNF inh	TNFa cytotox
CCCOC(=O)c1ccc(NC(=O)Oc2ccccc2)cc1	-21.6	?	-3.6	100.0*
CCC1=Nc2cc(C(=O)NCCCOC)ccc2Sc2ccccc21	-21.5	59.9*	33.0	42.0
COc1ccc(N(Cc2ccccc2)S(=O)(=O)c2cccc(C(=O)NC3=NCCS3)c2)cc1	16.4	6.8	-36.8	-20.2
Cc1cccnc1N(C(=O)Nc1ccccc1)C1=NCC(C)(C)S1	7.7	42.1*	-4.9	57.2
S=C(NCc1cccs1)Nc1cccc(Cl)c1Cl	.	.	80.5*	.
CCCCCOC(=O)Cn1c(SCC(=O)Nc2ccccc2)nc2c1c(=O)[nH]c(=O)n2C	-29.7	-1.1	74.4*	-16.4
c1ccc(-c2nc(NCc3cccnc3)c3ccccc3n2)cc1	0.3	10.5	-16.9	-9.9
CCN(CC(=O)NC1CCCCC1)S(=O)(=O)c1ccc(Cl)cc1	8.2	13.6	-4.7	13.4
COc1ccc(CNC(=O)c2ccc(CNc3c(NC4CCCCC4)c(=O)c3=O)cc2)cc1	.	.	-22.3	.
Cc1cc(C)cc(OC(=O)CS(=O)c2ccc(C(F)(F)F)cc2[N+](=O)[O-])c1 (stereo unspecified)	-1.1	18.5	28.1	-20.7
CCCOC(=O)c1ccc(Cl)c(NC(=O)c2ccc(-c3ccccc3)cc2)c1	-2.2	9.8	99.9*	-13.4
COc1ccc(N2CCN(C(=O)c3ccc(NS(=O)(=O)c4ccccc4)cc3)CC2)cc1	4.0	-4.4	-35.9	4.7
CCOc1ccc(/C=N/n2c(SC)nnc2-c2ccccc2)cc1OCC	14.4	0.8	.	-19.8
O=C(CN1CCN(c2ccccc2F)CC1)c1c[nH]c2ccccc12	-1.4	8.2	53.4*	12.0
